Hits are enriched below; roughly 3.8% of the tested compounds scored in any of these assays.
aDG glyco act: alpha-DG glycosylation activation. Pro5-aDG cells, alpha-DG glycosylation AlphaScreen (IIH6); 0% Pro5, 100% B10-LARGE cell signal. activation, % at 10 µM. 360,000 compounds, 0.22% hits. AID 624168;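 active = activation of at least 8% versus controls, or a plate z-score of at least 8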;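 note: Pro5 are CHO cells carrying HIG-tagged alpha-DG that lacks glycosylation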
CR mimetic SO: caloric restriction mimetics inhibiting age-related superoxide in yeast; S. cerevisiae aged cells, superoxide DHE fluorescence; stronger effect = lower value; superoxide response (% of plate mean), % at 10 µM; 330,000 compounds, 0.18% hits;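 active = superoxide response under a set limit, about three screen SD below normal, cut at about 65% in these data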;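 note: yeast aged for seven days with compound at 30 °C before DHE staining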
MPTP inh: blocks calcium-induced mitochondrial swelling. isolated mouse mitochondria, Ca2+ swelling absorbance, 30 min. inhibition, % at 10 µM. 360,000 compounds, 1.4% hits;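 active = inhibition of 50% or more, scaled per plate between neutral and stimulator controls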
FAS-TE inh: FAS thioesterase (human) inhibition; 360,000 compounds, 0.67% hits; inhibition, % at 15 µM; AID 602261; recombinant FAS-TE, OMFH fluorogenic substrate, fluorescence endpoint;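 active = compounds whose normalised, plate-corrected inhibition of enzyme fluorescence in the single-dose primary screen is 50% or more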
Target sequence (P49327 whole entry, looked up): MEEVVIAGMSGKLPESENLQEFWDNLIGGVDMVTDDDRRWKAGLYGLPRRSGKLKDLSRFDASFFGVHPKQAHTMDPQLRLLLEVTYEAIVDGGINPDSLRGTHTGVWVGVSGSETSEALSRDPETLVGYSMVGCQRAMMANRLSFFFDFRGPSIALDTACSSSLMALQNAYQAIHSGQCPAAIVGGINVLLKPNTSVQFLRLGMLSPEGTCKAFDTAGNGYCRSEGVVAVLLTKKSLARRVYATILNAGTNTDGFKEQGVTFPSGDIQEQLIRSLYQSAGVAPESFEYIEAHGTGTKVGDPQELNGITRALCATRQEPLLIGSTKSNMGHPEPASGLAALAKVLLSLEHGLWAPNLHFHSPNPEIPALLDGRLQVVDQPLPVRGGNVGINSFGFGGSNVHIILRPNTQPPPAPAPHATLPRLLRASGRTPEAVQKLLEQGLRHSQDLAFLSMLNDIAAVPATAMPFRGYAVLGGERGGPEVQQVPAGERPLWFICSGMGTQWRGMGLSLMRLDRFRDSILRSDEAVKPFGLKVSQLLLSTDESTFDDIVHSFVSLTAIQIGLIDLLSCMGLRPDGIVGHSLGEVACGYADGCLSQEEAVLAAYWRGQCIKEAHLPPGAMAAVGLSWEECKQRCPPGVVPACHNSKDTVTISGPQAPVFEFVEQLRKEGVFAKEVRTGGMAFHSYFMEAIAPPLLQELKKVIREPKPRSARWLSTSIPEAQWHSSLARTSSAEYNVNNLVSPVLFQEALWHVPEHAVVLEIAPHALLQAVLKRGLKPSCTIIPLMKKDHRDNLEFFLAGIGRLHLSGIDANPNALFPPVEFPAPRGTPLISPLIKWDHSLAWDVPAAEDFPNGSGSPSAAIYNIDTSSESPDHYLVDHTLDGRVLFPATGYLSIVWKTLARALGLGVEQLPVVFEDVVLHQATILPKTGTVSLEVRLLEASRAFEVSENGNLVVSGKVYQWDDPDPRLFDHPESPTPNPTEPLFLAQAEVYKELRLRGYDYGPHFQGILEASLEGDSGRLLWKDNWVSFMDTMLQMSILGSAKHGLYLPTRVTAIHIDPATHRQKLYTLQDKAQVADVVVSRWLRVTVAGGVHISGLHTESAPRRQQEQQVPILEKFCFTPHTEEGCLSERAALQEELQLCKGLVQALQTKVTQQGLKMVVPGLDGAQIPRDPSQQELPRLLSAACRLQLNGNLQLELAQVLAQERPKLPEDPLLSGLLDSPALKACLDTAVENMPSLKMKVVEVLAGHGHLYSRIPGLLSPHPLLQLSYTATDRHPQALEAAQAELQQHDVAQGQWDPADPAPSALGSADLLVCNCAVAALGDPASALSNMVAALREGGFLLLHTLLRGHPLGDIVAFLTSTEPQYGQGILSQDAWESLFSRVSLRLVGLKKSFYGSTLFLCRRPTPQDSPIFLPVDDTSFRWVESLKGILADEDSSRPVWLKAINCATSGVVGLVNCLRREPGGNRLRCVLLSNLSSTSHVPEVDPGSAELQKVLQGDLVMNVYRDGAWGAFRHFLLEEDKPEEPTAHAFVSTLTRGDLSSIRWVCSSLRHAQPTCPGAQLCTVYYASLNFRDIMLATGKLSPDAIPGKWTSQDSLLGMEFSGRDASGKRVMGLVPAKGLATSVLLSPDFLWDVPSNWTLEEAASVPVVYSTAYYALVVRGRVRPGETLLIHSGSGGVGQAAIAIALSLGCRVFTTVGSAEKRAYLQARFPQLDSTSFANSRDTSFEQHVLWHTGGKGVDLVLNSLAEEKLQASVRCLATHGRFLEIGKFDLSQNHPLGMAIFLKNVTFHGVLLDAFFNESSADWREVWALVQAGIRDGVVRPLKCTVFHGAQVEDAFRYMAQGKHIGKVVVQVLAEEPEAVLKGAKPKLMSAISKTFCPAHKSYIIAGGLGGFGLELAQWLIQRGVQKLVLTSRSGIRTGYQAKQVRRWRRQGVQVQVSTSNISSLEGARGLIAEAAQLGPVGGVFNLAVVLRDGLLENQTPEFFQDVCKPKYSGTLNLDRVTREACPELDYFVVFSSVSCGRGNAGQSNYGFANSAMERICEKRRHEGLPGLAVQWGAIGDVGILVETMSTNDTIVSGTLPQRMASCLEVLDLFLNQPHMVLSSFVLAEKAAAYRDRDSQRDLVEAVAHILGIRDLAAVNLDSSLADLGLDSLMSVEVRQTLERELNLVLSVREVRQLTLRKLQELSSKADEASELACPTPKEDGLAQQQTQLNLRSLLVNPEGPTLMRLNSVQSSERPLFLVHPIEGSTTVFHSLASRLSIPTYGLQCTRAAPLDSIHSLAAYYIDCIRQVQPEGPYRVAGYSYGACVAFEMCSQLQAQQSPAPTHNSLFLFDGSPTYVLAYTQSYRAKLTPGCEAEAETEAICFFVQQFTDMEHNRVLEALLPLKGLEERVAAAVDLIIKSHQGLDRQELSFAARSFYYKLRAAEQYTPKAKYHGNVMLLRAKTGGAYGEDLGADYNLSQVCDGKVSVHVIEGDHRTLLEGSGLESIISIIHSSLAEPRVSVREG
SUMO Mot1 rescue: blocks SUMOylation pathway, rescuing yeast Mot1-301 growth. S. cerevisiae Mot1-301 growth rescue, ATP luminescence, 38.5C; percent above DMSO median, 100 means doubled. growth rescue, % at 18.8 µM. 320,000 compounds, 1% hits. AID 2716;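 active = every valid replicate shows activation above 250% relative to neutral control wells; inactive = the rest, any valid replicate at or below 250%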
H9c2 protect: myocardial damage modulation in H9c2 cells | AID 588492 | 360,000 compounds, 0.63% hits | protection from H2O2 cell death, % at 20 µM | H9c2 cardiomyocytes, H2O2 injury protection, ATPLite, 2 h;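 active = compounds giving at least 50% protection of heart cells from peroxide-induced death in the single-dose screen, raw or plate-pattern-corrected value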
Large screens that a line does not name were inactive.

CSc1ncc(Cl)c(C(=O)Nc2cccc3ccccc23)n1	none
CCCCOCCCNC(=O)C[C@@H]1C[C@@]2(C(=O)OC)CC(C)(C)CC=C2N(Cc2cccc3ccccc23)C1=O	none (no result: CR mimetic SO, FAS-TE inh, SUMO Mot1 rescue, H9c2 protect)
CCc1ccc(C(C)NC(=O)c2cc(C)oc2C)cc1 (configuration not stated)	H9c2 protect 56
CSc1nsc(SCC(=O)Nc2ccc3c(c2)OCCO3)n1	none
COc1ccc(NC(=S)Nc2ccc3nccnc3c2)cc1	none
COC(=O)N/N=C/c1cc(Br)ccc1O	none
COC(=O)[C@]1(CC(C)C)N[C@H](c2ccc(-c3ccc(Cl)c(Cl)c3)cc2)[C@@H]2C(=O)N(C)C(=O)[C@@H]21	FAS-TE inh 61
Cc1ccc2c(c1)cc(CN(Cc1ccc3c(c1)OCO3)C(=O)c1ccccc1)c1nnnn12	SUMO Mot1 rescue 336
Cc1cc(S(=O)(=O)c2ccc([N+](=O)[O-])cn2)ccc1Br	SUMO Mot1 rescue 379
Cc1cc(CNC(=O)COC(=O)Cn2[nH]c(=O)c3ccccc3c2=O)cc(C)c1O	H9c2 protect 104
CS(=O)(=O)Cc1ccc(C(=O)N(CCc2ccccc2)Cc2ccccc2)cc1	none
N#CC(C#N)=C1C=CC=CN1/C(=C\c1ccco1)C(=O)c1ccccc1	none
COC(=O)c1ccc(=O)c2nc3/c(=C/O)c(O)cc(=O)c3[nH]c12	CR mimetic SO 45
CCOc1ccc(C(=O)Nc2ccc(S(=O)(=O)N3C[C@@H]4C[C@@H](C3)c3cccc(=O)n3C4)cc2)cc1	none
Cc1cc(C)n2nc(C(=O)OCC(=O)NC3CCCCC3)nc2n1	none
COc1ccc(OC)c(/C=N/NC(=O)c2cc3c(OC)cc(OC)cc3[nH]2)c1	H9c2 protect 51
O=[N+]([O-])c1cc2oc3c(c2c(C=NCc2ccccc2)c1O)CCCC3	H9c2 protect 61
CCN(CC)CCNC1=NCCn2c1cc1cc(OC)ccc12	none
COC(=O)c1ccc(NC(=O)C2CCN(C(=O)c3cc(OC)c(OC)c(OC)c3)CC2)cc1	SUMO Mot1 rescue 336
Cc1cc(C)cc(NC(=O)[C@@H](NC(=O)c2ccco2)C(C)C)c1	none
O=c1c(O)c(-c2ccccc2)oc2cc(O)ccc12	H9c2 protect 79 (no result: CR mimetic SO, SUMO Mot1 rescue)
Brc1ccc(-c2nn3c(-c4ccco4)nnc3s2)o1	H9c2 protect 94
CN(C)S(=O)(=O)c1ccc(-c2csc(N/N=C/c3ccco3)n2)cc1	none
COC(=O)c1c(C)nc2ccccc2c1C(=O)O	none
CC(C)C1Nc2ccc(C(=O)N3CCN(c4ccccn4)CC3)cc2NC1=O (configuration not stated)	H9c2 protect 51
CC(=O)Nc1ccc(NC(=O)COc2cc(O)c3c(c2)OC(C)(C)CC3=O)cc1	none
O=C(OCc1ccccc1)N1CCC2CC1c1cc(N3CCNCC3)ccc12 (configuration not stated)	none (no result: CR mimetic SO, SUMO Mot1 rescue)
COc1ccccc1-c1cc(NC=O)c2ncc(-c3cccc(C(C)=O)c3)n2c1	H9c2 protect 60 (no result: CR mimetic SO, SUMO Mot1 rescue)
CC1C(=O)C(C)C(c2cc(Cl)ccc2O)NC1c1cc(Cl)ccc1O (configuration not stated)	none
CCCc1cc(=O)oc2cc(OC(=O)CN3C(=O)NC4(CCCC4)C3=O)ccc12	H9c2 protect 61
CC(=O)c1ccc(-c2[nH]c3ccccc3c2CCN2C(=O)c3ccccc3C2=O)cc1	H9c2 protect 65 (no result: CR mimetic SO, SUMO Mot1 rescue)
O=c1c(O)c(-c2cc(O)c(O)c(O)c2)oc2cc(O)cc(O)c12	SUMO Mot1 rescue 265
CS(=O)(=O)N1CCCC(C(=O)Nc2ccc(Br)cc2F)C1 (configuration not stated)	none
CCCCCC(=O)N1C[C@H](O)[C@@H](n2cc(C3CC3)nn2)C[C@@H]1c1ccc(C)cc1	none (no result: CR mimetic SO, SUMO Mot1 rescue)
CC(C)(C)OC(=O)NCCCC[C@H](NC(=O)c1nc[nH]c1C(=O)NCc1ccccc1)C(=O)OC(C)(C)C	FAS-TE inh 55
Cc1ccc(-c2oc3ccccc3c(=O)c2O)cc1	H9c2 protect 74
CC1(C)CC2CC(C)(CN2C(=O)COC(=O)Cn2[nH]c(=O)c3ccccc3c2=O)C1 (configuration not stated)	H9c2 protect 52
COc1ccc(OCCNC(=O)c2cccc(Oc3ccc(C(F)(F)F)cc3[N+](=O)[O-])c2)cc1	none
CCCCC[n+]1ccn(C2=C([O-])c3ccccc3C(=O)/C2=N\S(=O)(=O)c2ccccc2)c1	none (no result: SUMO Mot1 rescue)
COC(=O)[C@@]12C[C@@H](CC(=O)N3CCC(c4ccccc4)CC3)C(=O)N(Cc3cccc4ccccc34)C1=CCC(C)(C)C2	none (no result: CR mimetic SO, FAS-TE inh, SUMO Mot1 rescue, H9c2 protect)
S=C1NC2(CCCCC2)NN1c1ccccc1	SUMO Mot1 rescue 364
Cc1ccc(C23CC4CC(CC(C(=O)NC(C)C(N)=O)(C4)C2)C3)cc1 (configuration not stated)	none
S=C(Nc1ccc(N2CCOCC2)cc1)Nc1ccc2nc(-c3ccco3)c(-c3ccco3)nc2c1	H9c2 protect 56
Cn1c(=O)c2[nH]c(CCCCc3nc4ccccc4[nH]3)nc2n(C)c1=O	none (no result: CR mimetic SO, SUMO Mot1 rescue)
COc1ccc(Nc2nc(Nc3ccc(OC)cc3OC)nc(N3CCN(C)CC3)n2)c(OC)c1	H9c2 protect 64 (no result: SUMO Mot1 rescue)
NS(=O)(=O)c1cccc(NC(=S)NC(=O)C23CC4CC(CC(C4)C2)C3)c1	none
CCc1cccc(CC)c1C(OC(C)=O)c1cccnc1 (configuration not stated)	none
N#Cc1c2ccc(O)cc2n2ccccc12	H9c2 protect 69
CCCOc1ccc([N+](=O)[O-])cc1C1NC(=S)NC(c2ccccc2)=C1C(=O)OCC (configuration not stated)	FAS-TE inh 66
CC(=O)c1cccc(N(C(=O)c2ccco2)C(C(=O)NC2CCCC2)c2ccccc2F)c1 (configuration not stated)	none
O=[N+]([O-])c1ccc(Oc2ccc(S(=O)(=O)N3CCOCC3)cn2)cc1	none
COCCn1c(=O)[nH]c2cc(C(=O)Nc3cccc(C(C)=O)c3)ccc2c1=O	none
Cc1cccc(/N=C/c2c(O)ccc3oc4c(c23)CCCC4)n1	H9c2 protect 75
O=C(CCC(=O)N1CCN(C2CCCC2)CC1)Nc1nnc(C(F)(F)F)s1	none (no result: SUMO Mot1 rescue)
O=C(CCC(=O)N1CCN(C2CCCCC2)CC1)Nc1nnc(C(F)(F)F)s1	H9c2 protect 65
CCCCC[n+]1ccn(C2=C([O-])c3ccccc3C(=O)/C2=N\S(=O)(=O)c2ccc(Br)cc2)c1	aDG glyco act 5.8
Cn1c(=O)c2c(nc3n2CC(CO)O3)n(C)c1=O (configuration not stated)	none
Cc1ccc(N2C(=O)c3ccccc3NC2c2ccccc2O)cc1 (configuration not stated)	none
CSc1ccccc1NC(=O)CN(Cc1ccccc1)S(C)(=O)=O	SUMO Mot1 rescue 287
Cc1ccc(NC(=O)c2ccc3nc[nH]c3c2)nc1	none
O=C1CNc2ccc(C(=O)N3CCN(c4ccccn4)CC3)cc2N1	none
C=CCn1c(COc2ccccc2)nnc1SC(C)C(=O)N/N=C/c1cc(Cl)ccc1O (configuration not stated)	H9c2 protect 67
NC(=O)N/N=C/c1cn(-c2ccccc2)nc1-c1cccs1	none
CSCc1cccc(C(=O)OC(C)C(=O)Nc2c(C)n(C)n(-c3ccccc3)c2=O)c1 (configuration not stated)	none (no result: SUMO Mot1 rescue)

Screening data from PubChem BioAssay.
